SMILES strings stand for the structures. In all, about 360,000 compounds went through this assay and about 700 (0.19%) were called active. For the sample, actives were picked, then their nearest neighbours and some compounds at random. Values without a mark were called inactive.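 Rule for the calls: active = activation above the run's mean over test compounds plus 3 SD (cut at about 23% in these data); inactive = the rest.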

This experiment deals with Muscarinic acetylcholine receptor M5 (Homo sapiens) (UniProt P08912). The experiment can be described thus: CHRM5 activators raising intracellular calcium – CHO-K1 cells, Fluo-8 calcium fluorescence, primary screen (AID 624037).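 Note: signal is peak over basal fluorescence ratio across the kinetic read.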 Particulars: CHO-K1 hM5 cells, at 3 µM, stronger effect = higher value, 0% DMSO wells, 100% maximal acetylcholine response. On the technique in general: Calcium assays in cells follow changes in intracellular calcium, usually with a dye or a luminescent sensor.
Chain of Muscarinic acetylcholine receptor M5 (Homo sapiens) (P08912 whole entry, looked up): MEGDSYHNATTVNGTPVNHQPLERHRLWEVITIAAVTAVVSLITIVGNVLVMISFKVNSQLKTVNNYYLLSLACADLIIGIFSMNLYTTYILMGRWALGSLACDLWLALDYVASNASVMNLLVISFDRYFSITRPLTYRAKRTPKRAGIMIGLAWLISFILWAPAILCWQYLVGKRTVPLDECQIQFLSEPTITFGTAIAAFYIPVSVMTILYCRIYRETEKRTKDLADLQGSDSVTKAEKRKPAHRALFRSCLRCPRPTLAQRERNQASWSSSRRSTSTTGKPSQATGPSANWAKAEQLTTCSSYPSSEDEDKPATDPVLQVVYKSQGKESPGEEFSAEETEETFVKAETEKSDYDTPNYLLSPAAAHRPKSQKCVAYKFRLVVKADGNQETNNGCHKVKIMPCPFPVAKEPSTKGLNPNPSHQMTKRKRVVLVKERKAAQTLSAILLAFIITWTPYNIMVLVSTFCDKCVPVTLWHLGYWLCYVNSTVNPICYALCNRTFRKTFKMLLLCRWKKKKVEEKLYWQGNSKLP
On to `COc1ccc(CCNC(=S)N2CCN(S(=O)(=O)c3ccc(F)cc3)CC2)cc1`, for which the activation is -3.34%. With `CC/C(=N\NC(=O)c1c(C)nc2ccccn12)c1ccc(Cl)cc1` the figure was -4.55%.

`COc1ccc(OC)c(CN2C(=O)CCC2(C)c2nnnn2Cc2ccccc2)c1` (configuration not stated): the activation is 2.06%. As to `Cc1ccc2c(c1)C(O)(CC(=O)c1cccc(-n3cccc3)c1)C(=O)N2` (configuration not stated), the activation is 3.01%. With `N#CC1(Nc2ccc3c4c(cccc24)CC3)CCCCC1` the figure was 37.2% (active); with `COc1ccc(NC(=S)NCc2cccs2)c(OC)c1`, -3.29%; with `COc1cccc(CNc2nc(NCc3cccs3)nc3ccsc23)c1`, 27.2% (active). `Cc1ccccc1N/C(SCc1ccc(Cl)cc1)=C(/C#N)C(N)=O`: the activation is -7.05%. As for `COC(=O)c1sc(N)c(C(=O)OC)c1COC(=O)CNS(=O)(=O)c1ccc(C)cc1`, the activation was 1.46%.

Turning to `O=C(O)CC/C(=N\NC(=O)c1ccc(F)cc1)c1ccc(Br)cc1`, the activation was -1.22%.

For the compound `CC12CN3CC(C)(CN(C1)C3c1ccc(Cl)cc1Cl)C2=O` (configuration not stated), the activation was 0.42%. With `CC1CN(c2cc(=O)n(Cc3ccc(F)cc3)c(=O)[nH]2)CC(C)O1` (configuration not stated) the figure was 1.48%.

For the compound `Cn1nc(N)c2ncc(C(Cl)(Cl)Cl)nc21`, the activation was -0.27%. With `Cc1c(C(=O)NCc2ccc(C#N)cc2)sc(=O)n1Cc1ccc(C(=O)N(C)C)cc1` the figure was 0.99%.

Turning to `C=CC[n+]1c(-c2ccc(C)cc2)csc1NNC(=O)Nc1ccccc1`, the activation was 0.82%.

With `C/C(=C/C(=O)N1CCN(C)CC1)C(=O)O`, the activation is -1.65%. With `Cc1nn(C)cc1N1C(=O)c2cccc3c(N)ccc(c23)C1=O` the figure was 91.9% (active).

`O=C1C(=O)N(CC2COc3ccccc3O2)c2ccccc21` (configuration not stated): the activation is 26.9% (active).

With `CC(=O)NC1=NN(C(C)=O)C(C)(c2ccc(C)cc2)S1` (configuration not stated), the activation was 1.09%. Next, `CCC1CCCCN1S(=O)(=O)Cc1ccccc1Cl` (configuration not stated): -4.8%. For `CCC(CC)NC(=O)CSc1nnc(-c2c[nH]c3ccccc23)o1`, the activation was -0.74%. Turning to `CN(c1ccccn1)c1ncnc2[nH]ncc12`, the activation is -0.14%. With `COc1ccc(CN(C)C(=S)Nc2ccc(Cl)cc2Cl)cc1` the figure was -4.4%; with `Cc1ccsc1C(=O)NNC(=O)COc1ccc(Br)cc1`, 2.78%; with `Cc1ccc(C(=O)N(CC(=O)NC2CCCC2)c2ccc(F)cc2)s1`, -2.46%.

Take `CNC(=O)C1CN(C(=O)c2cccc(S(=O)(=O)N3CCc4ccccc43)c2)c2ccccc2O1` (configuration not stated): the activation is 2.34%.

As for `O=C(Oc1ccc(C(=S)N2CCOCC2)cc1)c1ccc(F)cc1`, the activation was 3.46%. Next, `O=C1C(=O)N(c2ccccc2)c2ccccc21`: 15.5%; `CC(=O)NCC(=O)N(Cc1ccco1)C1(C(=O)NC2CCCC2)CCCCC1`: -0.72%.

Take `COc1ccc(NC(=O)CCS(=O)(=O)c2cc3c(cc2Cl)NC(=O)CO3)cc1OC`: the activation is -3.81%. Next, `CC1=CC=CN2C1=NC(=O)CC2(C)C(=O)N(CC(=O)NC1CCCC1)c1ccccc1C` (configuration not stated): 0.83%; `COc1cc(N2C(=O)CC3(CCCC3)CC2=O)cc(OC)c1OC`: 1.4%; `CCC1(C(=O)c2ccccc2)C(c2cccc([N+](=O)[O-])c2)C1(C(=O)OC)C(=O)OC` (configuration not stated): -4.52%. For `CCN(CC)CCCC(C)n1c2nc(=O)[nH]c(=O)c-2nc2cc(Cl)ccc21` (configuration not stated), the activation was 438% (active). Next, `CCCCN(C)CCNC(=O)CSCc1ccc(C)cc1`: -6.02%; `C=CCC(NC(=O)Cc1ccccc1)C(=O)NCCC` (configuration not stated): 1.37%; `Cc1nc(-c2ccc(Cl)cc2)sc1C1(C)CC(c2ccccc2F)=NO1` (configuration not stated): -0.32%.

Consider `Cc1ccc(Cn2c(C)c(C(=O)NCc3ccccc3C(F)(F)F)sc2=O)cc1`, for which the activation was -2.26%. With `Cc1occc(=O)c1OCc1c(Cl)cccc1Cl` the figure was -4.28%; with `CCCCCCSc1nsc(N)n1`, -2.92%.

`CCN(CC)CCCNC(=O)c1ccc2c(=O)n(Cc3ccc4c(c3)OCO4)c(=S)[nH]c2c1`: the activation is -16.7%.

Consider `Nc1ccn(C2CC(O)C(CO)O2)c(=O)n1` (configuration not stated), for which the activation is 10.7%. `O=C(NCC12CC3CC(C1)CC(CNC(=O)N1CCCC1)(C3)C2)N1CCCC1`: the activation is 2.96%. With `COC(=O)[C@]12CCCCC=C1N(CCC1=CCCCC1)C(=O)[C@H](CC(=O)N1CCSCC1)C2` the figure was 0.77%. Next, `CCOC(=O)N1CCN(C(=O)C[C@@H]2C[C@@]3(C(=O)OC)CCCCC=C3N(CCC3=CCCCC3)C2=O)CC1`: 24% (active). Next, `CSCCC(NC(=O)COc1ccccc1)C(=O)N(C)CC(=O)Nc1ccc(C)cc1` (configuration not stated): 0.98%; `O=C(NCCN=C1NS(=O)(=O)c2ccccc21)c1ccc(S(=O)(=O)N2CCOCC2)cc1`: -1.87%.

Take `Cc1c(NC(=O)COC(=O)/C=C/c2cccc(F)c2)c(=O)n(-c2ccccc2)n1C`: the activation was 0.67%.

In the case of `O=C(CN(C(=O)CCC(=O)Nc1nccs1)c1ccc(F)cc1)NCc1ccc2c(c1)OCO2`, the activation is -1.79%.

As to `COc1cc(=O)[nH]c(=O)n1C(=O)Cc1ccccc1`, the activation was -1.68%. With `Cc1ccc(C)c(NC(=O)c2ccc(OC(=O)c3ccco3)cc2)c1` the figure was -2.18%; with `O=C1c2ccccc2C(=O)N1CCOc1ccc(F)cc1`, 11.9%; with `COc1ccc(NS(=O)(=O)c2ccc(C)c(C(=O)NNC(=O)c3csc(N4CCOCC4)n3)c2)cc1`, -2.51%. Next, `Cc1nnc(SCC(=O)Nc2ncc3c(n2)CC(C)(C)CC3=O)s1`: -1.69%; `CCC(C)(C)NC(=O)CN(C(=O)CCC(=O)Nc1nccs1)c1ccc2c(c1)OCO2`: -2.1%; `COc1ccc(C(=O)/C=C/Nc2ccccn2)cc1`: 78% (active). Turning to `Cc1cc(OCC(=O)N(C)c2c(N)n(Cc3ccccc3)c(=O)[nH]c2=O)c(C(C)C)cc1Cl`, the activation is -1.72%. Next, `CC(C)[C@H](NC(=O)N1CC(=O)Nc2ccccc21)C(=O)N[C@@H](Cc1c[nH]c2ccccc12)C(=O)O`: 1.96%. With `CCNC(=O)C1(C)CCCN(Cc2noc(-c3ccccc3OC)n2)C1` (configuration not stated) the figure was 1.13%. Next, `COc1ccc(SCCN2CCN(CC(C)C)CCC2=O)cc1`: 1.8%; `O=[N+]([O-])c1cc(C(F)(F)F)ccc1NCCc1ccncc1`: -2.99%; `CCOCCCNC(=S)Nc1ccc2nc(N3CCN(CC)CC3)cc(C)c2c1`: -4.11%.

Take `COc1ccc(OCCCn2cccc2/C=C2/C(=N)N3OC(C)=CC3=NC2=O)cc1`: the activation was 0.09%. Take `COc1cccc(-c2cnc3c(NC(C)=O)cc(-c4cc(F)ccc4OC)cn23)c1`: the activation was -1.59%.

Take `CCCn1nc2cc(C(=O)NCc3ccccc3)ccc2c1OCC`: the activation was -0.79%.

For `COc1cc(OC)c(-n2cc(-c3ccc(Cl)cc3)[nH]c2=O)cc1Cl`, the activation was 42.8% (active).

Turning to `O=C(Cn1cnc2c(OCc3ccccc3)ncnc21)NCc1nc2ccccc2[nH]1`, the activation is -0.16%. Next, `CCCC(C)C(=O)Nc1ccc(NC(C)=O)cc1` (configuration not stated): 0.87%; `Cc1cc(=O)oc2c3c(cc(OCC(=O)NCCC(=O)N[C@@H](C)C(=O)O)c12)OC(C)(C)CC3`: -2.41%.

On to `CC1=CC2=NC(=O)/C(=C/c3coc4ccccc4c3=O)C(=N)N2O1`, for which the activation is 38.9% (active). As for `Cc1ccc(CNC(=O)C(=O)c2cn(CC(=O)N3CCOCC3)c3ccccc23)cc1`, the activation is -1.51%. Next, `CCCCC(=O)N1CC2(C)CN(C(=O)CCCC)CC(C)(C1)C2=O`: 1.44%; `COc1ccc(N2C(=O)C3C(C2=O)C(C(=O)c2ccccc2)N2CCCC32)cc1` (configuration not stated): 1.81%; `CCOC(=O)[C@]12CCCC=C1N(CCC1=CCCCC1)C(=O)[C@H](CC(=O)N1CCCCC1)C2`: 2.91%. With `Cc1csc(=O)n1CC(=O)OCC(=O)N(CC(C)C)c1c(N)n(Cc2ccccc2)c(=O)[nH]c1=O`, the activation is 3.34%. With `CN(C)/C=C/C(=O)c1cnc2sccn2c1=O` the figure was -2.29%; with `COc1cccc(C(=O)NNC(=O)/C=C/c2ccccc2)c1`, -2.95%.

As to `Cc1cccc(N=C2NC(=O)CS2)c1C`, the activation was 2.4%. With `Cc1cc2nc3c(=O)n(Cc4ccccc4)c(=O)[nH]c3nc2cc1N` the figure was 86.1% (active); with `O=C1C(Sc2cccc(F)c2)=C[C@@]2(O)CC[C@@H](O)[C@]1(Sc1cccc(F)c1)[C@H]2O`, -1.89%; with `CCc1ccc(NC(=O)Cn2nnc(C(=O)NCc3ccc4c(c3)OCO4)c2N)cc1`, -3.78%. Next, `O=C(C1CCN(S(=O)(=O)c2cccs2)CC1)N1CCCCCC1`: -3.68%. With `CCC(C(=O)Nc1ccc(C(C)C)cc1)c1ccccc1` (configuration not stated) the figure was 35.8% (active); with `COc1ccc(C)cc1NC(=O)CSc1nnc(CC(=O)Nc2ccccc2F)n1C`, -1.92%. In the case of `NS(=O)(=O)c1cccc(NC(=O)CC23CC4CC(CC(Br)(C4)C2)C3)c1`, the activation was -1.18%.

For the compound `CC(C)C(=O)Nc1ccc2c3c(cccc13)CC2`, the activation was -5.26%. As for `CN(C(=O)CN(CCO)CC(=O)N(C)C(C)(C)Cc1ccccc1)C(C)(C)Cc1ccccc1`, the activation was 39.7% (active). With `C[C@H]1COC(=O)[C@H](CC(=O)OC(C)(C)C)C/C=C\C[C@@H](CC(=O)N[C@H](CO)Cc2ccccc2)C(=O)N1` the figure was 0.74%. With `Cc1nc(C(=O)NCc2ccccc2)sc1C1(C)CC(c2cccnc2)=NO1` (configuration not stated) the figure was 25.4% (active). With `COCCNc1ccc(-c2n[nH]c(=O)c3ccccc23)cc1[N+](=O)[O-]`, the activation was -2.62%. With `COc1ccccc1/C=C/CN1CCC(CO)(Cc2ccccc2)CC1` the figure was 0.17%; with `CCN(CC)c1ccc(NC(=O)CN2C(=O)NC3(CCc4ccccc43)C2=O)cc1` (configuration not stated), 2.57%.

Values taken from PubChem BioAssay AID624037 (The Scripps Research Institute Molecular Screening Center, 2012).
